One assay concerns the target Neurogenic locus notch homolog protein 3 (Homo sapiens) (UniProt Q9UM47). As to the kind of experiment: NOTCH3 binders on small-molecule microarray, primary screen, biochemical, 635/667 nm fluorescence (AID 1096). Conditions: NOTCH3 binding, 635 nm fluorescence, higher = more signal.
Sequence of Neurogenic locus notch homolog protein 3 (Homo sapiens) (Q9UM47 whole entry, looked up): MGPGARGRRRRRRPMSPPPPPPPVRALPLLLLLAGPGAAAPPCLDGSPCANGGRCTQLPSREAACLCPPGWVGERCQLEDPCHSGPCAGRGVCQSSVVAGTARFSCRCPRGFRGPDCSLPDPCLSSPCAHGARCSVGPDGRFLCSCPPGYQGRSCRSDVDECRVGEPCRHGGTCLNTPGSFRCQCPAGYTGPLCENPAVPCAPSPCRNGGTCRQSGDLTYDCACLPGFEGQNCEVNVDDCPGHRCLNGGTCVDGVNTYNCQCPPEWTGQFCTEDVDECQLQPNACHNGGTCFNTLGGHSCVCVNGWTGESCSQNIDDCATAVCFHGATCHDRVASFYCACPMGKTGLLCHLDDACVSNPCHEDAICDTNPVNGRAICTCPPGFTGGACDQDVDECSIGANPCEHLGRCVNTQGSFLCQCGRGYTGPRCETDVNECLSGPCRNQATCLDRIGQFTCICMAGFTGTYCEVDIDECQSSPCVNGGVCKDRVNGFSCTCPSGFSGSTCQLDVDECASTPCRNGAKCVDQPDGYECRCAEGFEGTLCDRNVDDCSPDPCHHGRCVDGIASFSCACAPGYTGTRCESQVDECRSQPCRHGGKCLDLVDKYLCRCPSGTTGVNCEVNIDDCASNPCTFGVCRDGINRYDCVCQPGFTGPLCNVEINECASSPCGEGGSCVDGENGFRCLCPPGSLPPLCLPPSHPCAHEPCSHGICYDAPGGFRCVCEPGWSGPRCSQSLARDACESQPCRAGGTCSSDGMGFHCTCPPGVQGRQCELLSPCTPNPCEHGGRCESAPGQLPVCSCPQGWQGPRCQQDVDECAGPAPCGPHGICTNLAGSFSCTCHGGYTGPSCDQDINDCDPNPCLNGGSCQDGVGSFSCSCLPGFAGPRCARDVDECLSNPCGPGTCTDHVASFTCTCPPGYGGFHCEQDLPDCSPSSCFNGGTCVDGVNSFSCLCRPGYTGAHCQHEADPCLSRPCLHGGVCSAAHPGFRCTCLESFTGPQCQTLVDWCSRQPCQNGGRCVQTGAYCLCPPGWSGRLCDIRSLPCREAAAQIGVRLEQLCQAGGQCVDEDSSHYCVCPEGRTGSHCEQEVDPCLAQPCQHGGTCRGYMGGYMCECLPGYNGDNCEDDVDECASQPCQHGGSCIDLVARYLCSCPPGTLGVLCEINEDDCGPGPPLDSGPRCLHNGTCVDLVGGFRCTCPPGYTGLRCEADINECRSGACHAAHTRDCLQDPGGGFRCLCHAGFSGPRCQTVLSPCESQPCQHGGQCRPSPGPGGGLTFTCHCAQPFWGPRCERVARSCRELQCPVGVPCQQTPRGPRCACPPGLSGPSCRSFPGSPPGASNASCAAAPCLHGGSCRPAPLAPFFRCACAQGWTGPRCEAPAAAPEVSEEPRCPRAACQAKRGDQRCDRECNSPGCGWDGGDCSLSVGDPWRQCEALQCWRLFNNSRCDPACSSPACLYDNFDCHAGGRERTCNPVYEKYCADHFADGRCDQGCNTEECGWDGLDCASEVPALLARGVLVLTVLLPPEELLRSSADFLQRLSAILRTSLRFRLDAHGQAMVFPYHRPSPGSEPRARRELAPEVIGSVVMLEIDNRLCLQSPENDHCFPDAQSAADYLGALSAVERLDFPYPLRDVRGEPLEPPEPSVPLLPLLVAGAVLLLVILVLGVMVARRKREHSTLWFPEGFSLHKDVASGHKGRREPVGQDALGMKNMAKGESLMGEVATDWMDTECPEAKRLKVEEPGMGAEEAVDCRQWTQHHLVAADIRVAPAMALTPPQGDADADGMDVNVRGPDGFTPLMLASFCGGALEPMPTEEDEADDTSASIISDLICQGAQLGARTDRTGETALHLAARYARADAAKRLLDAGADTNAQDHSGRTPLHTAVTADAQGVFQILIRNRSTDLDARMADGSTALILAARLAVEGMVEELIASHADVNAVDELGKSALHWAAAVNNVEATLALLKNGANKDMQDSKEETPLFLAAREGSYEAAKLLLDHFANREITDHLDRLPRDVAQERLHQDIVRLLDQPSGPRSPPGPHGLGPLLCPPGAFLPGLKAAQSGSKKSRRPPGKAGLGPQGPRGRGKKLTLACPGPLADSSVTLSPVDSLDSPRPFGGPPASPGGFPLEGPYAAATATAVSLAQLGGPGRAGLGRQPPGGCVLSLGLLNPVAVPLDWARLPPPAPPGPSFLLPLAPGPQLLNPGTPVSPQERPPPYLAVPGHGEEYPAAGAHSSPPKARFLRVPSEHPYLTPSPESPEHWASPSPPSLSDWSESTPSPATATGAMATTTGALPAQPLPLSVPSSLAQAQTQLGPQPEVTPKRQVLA
Molecule `CC(C)NC(=O)[C@@]1(c2ccc([N+](=O)[O-])cc2)CC(=O)N(C2CCCCC2)[C@@H]1c1ccc(CO)cc1` showed a composite z-score of 1.07.

In the case of `CC1CC/C=C\[C@H]2OC34C=CCN(c5ccc(Cl)cc5)C(=O)[C@H]3N(C(C)CO)C(=O)[C@]4(C)C2C(=O)O1` (stereo not given in full), the composite z-score was -0.984.

With `COc1cc2c(cc1O)C(C1CC1)N(Cc1cccc(OC(F)(F)F)c1)CC2` (stereo not given), the composite z-score is -0.167.

Take `CC(c1ccccc1)C(O)C1C=CC2C(=O)N(C)C(=O)C2N1Nc1ccccc1` (stereo not given): the composite z-score came to 1.14.

As for `CCOC(=O)C1=CC[C@@H](c2ccccc2F)N(S(=O)(=O)c2ccc(C)cc2)[C@H]1c1ccccc1`, the composite z-score was 0.812.

System in another assay: not listed separately
As to the kind of experiment: small-molecule microarray binders of probe aEGFR, primary screen, biochemical, biotinylated probe, 635/667 nm fluorescence (AID 1097).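 Note: probe is a biotinylated anti-EGFR antibody binding compounds printed on slides; score combines fluorescence near 667 nm and signal to noise of each spot.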 Conditions: higher = more signal.
Consider `CC1CC/C=C\[C@H]2OC34C=CCN(C(C)(C)C)C(=O)[C@H]3N(CCCCCO)C(=O)[C@@H]4C2C(=O)O1` (stereo not given in full), for which the composite z-score was -0.262.

Molecule `COc1cc(NN2C(C(O)c3cc(OC)c(OC)c(OC)c3)C=CC3C(=O)N(C)C(=O)C32)cc(OC)c1OC` (stereo not given) showed a composite z-score of 0.08.

Turning to `[N-]=[N+]=NCc1ccccc1[C@H]1OC(c2ccc(OCCCO)cc2)=N[C@@]1(Cc1ccccc1N=[N+]=[N-])C(=O)NCC(O)CO` (stereo not given in full), the composite z-score was 0.0201.

With `C=C(COC)/C(=C/C[C@H](OC(=O)c1ccncc1)c1ccccc1OCCO)c1cc(C(=O)OC)ccc1OC`, the composite z-score stood at 0.146.

On to `CC(C)=C1C(=O)C(c2ccccc2)=C2CN3C(=O)N(CCc4ccccc4)C(=O)[C@]3(Cc3ccc(C(F)(F)F)cc3)[C@H]21`, for which the composite z-score was -0.139.

With `NCCCCCCNC(=O)[C@@H]1C[C@@H]2C(=O)N[C@@H](CCCCN)C(=O)N2[C@@H]1c1ccc(O)cc1`, the composite z-score is 0.217.

As for `CC(C)[Si](C#CCCCC#N)(O[C@H](c1ccccc1)c1cn(Cc2ccccc2)nn1)C(C)C`, the composite z-score was -0.0681.

Turning to `CC(C)c1ccc(NN2C(C(O)c3ccc(C#N)cc3)C=CC3C(=O)N(c4ccccc4)C(=O)C32)cc1` (stereo not given), the composite z-score amounted to 0.16.

`COC(=O)[C@]1(CCS(=O)(=O)c2ccccc2)N=C(c2ccc(OCCCO)cc2)O[C@@H]1c1ccccc1N=[N+]=[N-]`: the composite z-score was found to be 0.6.

For `C=C[C@H](C)[C@H](OC(=O)Nc1ccc(SC)cc1)c1ccc(OCCO)cc1`, the composite z-score was -0.15.

Take `Cc1ccc(S[C@]2(C(=O)NCC(F)(F)F)CC(=O)N(Cc3cc(C(F)(F)F)cc(C(F)(F)F)c3)[C@@H]2c2ccc(CO)cc2)cc1`: the composite z-score is -0.181.

`O=C1OCCC=C[C@H]2OC34C=CCN(c5ccc6ccccc6c5)C(=O)[C@H]3N(CCCO)C(=O)[C@@H]4C12` (stereo not given in full): the composite z-score is -0.295.

As for `O=C1O[C@H](c2ccccc2)[C@H](c2ccccc2)N2[C@H]1[C@@H](C(=O)O)[C@]1(C(=O)Nc3ccc(C#CCCO)cc31)[C@H]2c1ccccc1OCCO`, the composite z-score was -0.204.

`COC(=O)[C@@]1(Cc2ccc(F)cc2)[C@H]2c3cc(C(=O)N4CCCC4)n(CCc4c[nH]c5ccccc45)c3C[C@H]2CN1C(=O)c1ccccc1`: the composite z-score was determined as 0.0688.

Molecule `[N-]=[N+]=Nc1ccccc1C[C@]1(C(=O)N2CCOCC2)COC(c2ccc(OCCCO)cc2)=N1` displayed a composite z-score of 0.0308.

In the case of `C=CCN1C(=O)[C@]2(CCC(=O)OC(C)(C)C)N=C(c3ccc(OCCCO)cc3)O[C@@H]2c2ccccc21`, the composite z-score was 0.401.

`O=C1OCCC=C[C@H]2OC34C=CCN(Cn5nnc6ccccc65)C(=O)[C@H]3N(CCCO)C(=O)[C@@H]4C12` (stereo not given in full): the composite z-score is -0.264.

For the molecule `COCCOC(=O)N1C(=O)[C@@]2(c3ccccc31)[C@H](c1ccc(O)cc1)N1[C@H](c3ccccc3)[C@H](c3ccccc3)OC(=O)[C@H]1[C@@H]2C(=O)N1CCN(c2ncccn2)CC1`, the composite z-score worked out at 0.0334.

Turning to `Cc1ccc(S[C@]2(C(=O)NCC(F)(F)F)CC(=O)N(Cc3cc(C(F)(F)F)cc(C(F)(F)F)c3)[C@@H]2c2ccc(CO)cc2I)cc1`, the composite z-score is -0.556.

As for `C#CCN([C@@H](Cc1ccccc1)C(=O)OC)[C@@H](/C=C/C1CC1)[C@H](O)Cc1ccccc1`, the composite z-score is -0.307.

On to `CC(C)C(CO)N1C(=O)[C@@H]2[C@H]3C(=O)OCC=C[C@H]3OC23C=CCN(c2ccc(Cl)cc2)C(=O)[C@@H]13` (stereo not given in full), for which the composite z-score was -0.068.

Regarding `COC(=O)[C@@]1(Cc2ccc(F)cc2)[C@H]2c3cc(C(=O)N4CCCC4)n(Cc4ccc(C)c(F)c4F)c3C[C@H]2CN1C(=O)c1ccccc1`, the composite z-score was -0.111.

With `COc1ccccc1CN1C(=O)c2ccccc2[C@](Cc2ccccc2I)(C(=O)O)[C@@H]1c1ccc(CO)cc1`, the composite z-score turned out to be 0.554.

Take `COc1ccc([C@H]2OC[C@@H]3C[C@H](Cc4ccccc4)C(=O)N32)cc1`: the composite z-score was -0.0978.

`COCCOC(=O)N1C(=O)[C@@]2(c3cc(C#CC4(O)CCCCCC4)ccc31)[C@H](c1ccc(O)cc1)N1[C@H](c3ccccc3)[C@H](c3ccccc3)OC(=O)[C@H]1[C@@H]2C(=O)N1CCN(c2ncccn2)CC1`: the composite z-score is -0.0234.

As for `CCCC1(C(=O)OC)C=C2C(=C(C)C(=O)C2C)CN1` (stereo not given), the composite z-score is -0.0828.

As to `COc1cc(NN2C(C(O)c3ccco3)C=CC3C(=O)N(C)C(=O)C32)cc(OC)c1OC` (stereo not given), the composite z-score came to 0.232.

`CCCNC(=O)[C@@H]1c2ccccc2C(=O)N(Cc2ccc(OC(F)(F)F)cc2)[C@H]1c1ccc(CO)cc1`: the composite z-score was -0.0316.

For the molecule `C=CC[C@@H](OC(=O)Nc1ccc(OC)cc1)c1ccc(O)c(F)c1`, the composite z-score is -0.241.

As for `CCCC[C@@H](O)C1=C(COC)C[C@H]2C(=O)N(Cc3ccccc3)C(=O)[C@H]2[C@H]1CO`, the composite z-score is -0.113.

`CC(C)NC(=O)[C@@]1(c2ccc([N+](=O)[O-])cc2)CC(=O)N(C2CCCCC2)[C@@H]1c1ccc(CO)cc1`: the composite z-score is -0.296.

Consider `CC1CC/C=C\[C@H]2OC34C=CCN(c5ccc(Cl)cc5)C(=O)[C@H]3N(C(C)CO)C(=O)[C@]4(C)C2C(=O)O1` (stereo not given in full), for which the composite z-score was -0.173.

As for `COc1cc2c(cc1O)C(C1CC1)N(Cc1cccc(OC(F)(F)F)c1)CC2` (stereo not given), the composite z-score turned out to be 0.0009.

Consider `CC(c1ccccc1)C(O)C1C=CC2C(=O)N(C)C(=O)C2N1Nc1ccccc1` (stereo not given), for which the composite z-score was determined as 0.0849.

On to `CCOC(=O)C1=CC[C@@H](c2ccccc2F)N(S(=O)(=O)c2ccc(C)cc2)[C@H]1c1ccccc1`, for which the composite z-score was -0.101.

The record behind these values is PubChem BioAssay.
